# Laboratory results from PubChem BioAssay (EPA / NIEHS).
# Inconclusive results are not listed. Activity calls are given as the source filed them. How the source made its calls: active means hit-call score of the fitted dose curve at least 0.9, where 1 is the maximum; inconclusive means response in the unintended direction; inactive means score below 0.9.
# Tested on: rabbit Platelet Activating Factor Receptor (PAF), gene 100354046
# Assay: NVS_GPCR_rabPAF: NovaScreen (NVS) G Protein-Coupled Receptor Assay for rabbit Platelet Activating Factor Receptor (PAF) (AID 2283287)
# Protocol: NVS_GPCR_rabPAF is a biochemical, single-readout assay that uses extracted gene-proteins from Rabbit platelets in a tissue-based cell-free assay. Measurements were taken 1 hour after chemical dosing in a 48-well plate.NVS_GPCR_rabPAF is one of one assay component(s) measured or calculated from the NVS_GPCR_rabPAF assay. It is designed to make measurements of radioligand binding, a form of binding reporter, as detected with scintillation counting signals by Filter-based radiodetection technology.Data from the assay component NVS_GPCR_rabPAF was analyzed into 1 assay endpoint. This assay endpoint, NVS_GPCR_rabPAF, was analyzed in the positive analysis fitting direction relative to DMSO as the negative control and baseline of activity. Using a type of binding reporter, loss-of-signal activity can be used to understand changes in the binding as they relate to the gene PTAFR. Furthermore, this assay endpoint can be referred to as a primary readout, because the performed assay has only produced 1 assay endpoint. To generalize the intended target to other relatable targets, this assay endpoint is annotated to the gpcr intended target family, where the subfamily is rhodopsin-like receptor.
# Binding assays used specific radioligands (tritiated, iodinated) with non-radioactive competitive displacement ligands in agonist or antagonist protocols (as indicated) and various reference compounds and inhibitors to titrate specific binding to receptors and transporters. Most enzyme assays (CYPs, kinases, phosphatases, proteases, HDACs) used recombinant protein and specific substrates (fluorescence mostly, some colorimetric and radioactive) and inhibitors, followed by a biochemical separation of substrate and product. All assays for the biochemical HTS were initially run in duplicate at a single concentration (10 uM for CYP450 assays and 25 uM for all others). […] Each assay was run with positive and negative controls, and concurrent controls on every plate. The follow-up (secondary) screen tested active chemical-pairs in concentration series, as well as a few additional assays not tested in the primary screen, some selected negative inactives, and several cases re-run in the concentration series for confirmatory purposes.
Structure (SMILES),AC50,outcome
CCN(Cc1cccnc1)C(=O)c1cccc(Cl)c1[C@]1(C)C(=O)N(Cc2ccc(OC)cc2OC)c2ccc(Cl)cc21,1.68 µM (active),–
CCCCCCCCCCCC[N+](C)(C)C,9.15 µM (active),–
Cc1cc(F)ccc1-c1cc(N2CC[C@@H](O)[C@H]2CO)ncc1N(C)C(=O)C(C)(C)c1cc(C(F)(F)F)cc(C(F)(F)F)c1,1.38 µM (active),–
NCc1cccc(C2CCN(C(=O)c3ccc(C#Cc4ccccc4F)o3)CC2)c1,9.21 µM (active),–
COc1cc(C(=O)NC2CCN(C)CC2)ccc1Nc1ncc2c(n1)N(C1CCCC1)CC(F)(F)C(=O)N2C,0.76 µM (active),–
Clc1ccccc1C(c1ccccc1)(c1ccccc1)n1ccnc1,0.621 µM (active),–
CCOC(=O)O[C@H](C)OC(=O)c1ccc2c(c1)cc(C(=O)NC1CCN(C(C)C)CC1)n2Cc1cc(-c2ccc(Cl)s2)on1,17.3 µM (active),–
CCN(CC)C(=O)c1cc(S(=O)(=O)Cc2ccccc2)c(N2CCC(c3ccccc3)CC2)cc1N(CC)CCN(C)C,10.2 µM (active),–
CC[C@@H]1C[C@H](N(Cc2cc(C(F)(F)F)cc(C(F)(F)F)c2)C(C)=O)c2cc(C(F)(F)F)ccc2N1C(=O)OC(C)C,–,inactive
O=C1c2ccccc2C(=O)N1CCc1noc(-c2ccc(CN3CCCCCC3)s2)n1,3.11 µM (active),–
Cc1occc1C(=O)Nc1ccc(C(=O)N2CCC(F)(F)/C(=C\C(=O)N3CCC(N4CCCCC4)CC3)c3ccccc32)cc1,2.76 µM (active),–
Cc1oc2c(NC(=O)c3c(Cl)cccc3Cl)cccc2c1C(C)(C)O,5.98 µM (active),–
